# Reference: PubChem BioAssay AID504332 (National Center for Advancing Translational Sciences (NCATS), 2011)
# In all, about 350,000 compounds went through this assay and about 31,000 (8.9%) were called active. Where a call stands in place of a potency, no number is given. Another 15% or so got no clear call; they are omitted. The sample as a whole holds a higher share of actives than the screen did. Unmarked numbers belong to inactive results. Calls follow the shape of the dose curve; as a rule, active = well fitted inhibition curve with a large enough effect; inconclusive = small, poorly fitted or top-dose-only effect; inactive = no such curve, though single readings can be large or run the other way.
# Target: Histone-lysine N-methyltransferase EHMT2 (Homo sapiens) (UniProt Q96KQ7)
# Sequence (Q96KQ7 913-1193 limits assumed): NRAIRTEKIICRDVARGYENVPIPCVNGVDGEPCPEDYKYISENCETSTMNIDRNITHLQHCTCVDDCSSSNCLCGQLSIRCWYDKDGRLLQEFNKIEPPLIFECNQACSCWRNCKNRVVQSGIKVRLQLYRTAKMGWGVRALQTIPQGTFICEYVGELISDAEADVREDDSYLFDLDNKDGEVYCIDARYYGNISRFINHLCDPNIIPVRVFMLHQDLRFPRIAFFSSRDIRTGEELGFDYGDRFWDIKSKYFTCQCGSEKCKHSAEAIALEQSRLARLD
# Test: qHTS Assay for Inhibitors of Histone Lysine Methyltransferase G9a; also: nearly all actives have a fitted effect of over 75% in size
# Conditions: G9a H3K9 monomethylation, AlphaScreen, 2 h; series mostly up to 59 µM
# Method in brief: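 Methyltransferase reactions run at room temperature for 2 h (20 nM enzyme, 500 nM biotin-H3K9 peptide, 20 uM SAM) after a 15 min compound preincubation; product detected by AlphaScreen beads and anti-H3K9me1 antibody.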
# Potency is read from the fitted curve at half-maximal effect.
Compound,Potency,"activity, negative = inhibition"
O=C(CCc1ccccc1)NCc1ccc2c(c1)CCN2C(=O)c1ccccc1,inactive,–
COc1cc(OC)c(NC(=O)c2c3c(nn2C)-c2ccccc2SC3)cc1Cl,inactive,–
N#CC1(NC(=O)COc2ccc3oc4ccccc4c3c2)CCCCC1,inactive,–
O=C(O)c1ccccc1NC(=S)NC(NC(=O)c1ccccc1[N+](=O)[O-])C(Cl)(Cl)Cl (configuration not stated),12.6 µM (active),–
Cc1ccc(OCCCC(=O)NC(C)c2ccccc2)c(C)c1 (configuration not stated),–,-28.9% [at 102 µM]
O=C(COc1cccc2ccccc12)Nc1cc(S(=O)(=O)N2CCOCC2)ccc1N1CCOCC1,inactive,–
COc1ccccc1CNc1ccc(-c2nc(-c3ccccc3C)no2)cc1[N+](=O)[O-],inactive,–
CCN1C(=O)c2ccccc2S(=O)c2ccc(C(=O)NCc3ccc(F)cc3)cc21 (configuration not stated),inactive,–
Cc1cccc(C)c1-n1c(C)cc(/C=C2\C(=O)NN(c3ccccc3)C2=O)c1C,15.8 µM (active),–
CC(C)C(=O)NCC(c1cccs1)S(=O)(=O)c1ccc(F)cc1 (configuration not stated),inactive,–
CC(=O)N(OCc1ccc(OC(C)C)c(Cl)c1)C(C)=O,inactive,–
COc1ccccc1CNC(=O)C1CCN(S(=O)(=O)c2ccc3c(c2)CC(C)N3C(=O)C2CC2)CC1 (configuration not stated),inactive,–
CC(=O)c1cc2c(cc1NC(=O)Cn1nc(-c3ccc(F)cc3)ccc1=O)OCO2,inactive,–
CCN1CCN(C2CCCCC2NS(=O)(=O)c2ccc(Cl)cc2)CC1 (configuration not stated),inactive,–
COc1ccc([N+](=O)[O-])cc1-c1nc2ccccc2nc1-c1ccccc1,–,7.8% [at 0.501 µM]
CCC(C)N(C(=O)Cn1nc(C)c([N+](=O)[O-])c1C)C1CCS(=O)(=O)C1 (configuration not stated),inactive,–
Cc1ccc2c(c1)N(C(=O)Nc1ccc(Br)cc1F)CCO2,inactive,–
COc1ccc(NC(=O)CSc2nnc(-c3nnn(-c4ccc(F)cc4)c3C)o2)cc1,inactive,–
COc1c(Cl)cc(Cl)cc1C(=O)Nc1cccc2cccnc12,inactive,–
Cc1ccc(C)c(OCC(=O)Nc2sc3c(c2C#N)CCCC3)c1C,inactive,–
O=C(CSc1nc(=O)n2ccccc2n1)Nc1ccc2c(c1)OCCO2,inactive,–

Compound,Potency,"activity, negative = inhibition"
Cc1cc(Cl)ccc1OCCCC(=O)Nc1cccc(-n2cnnn2)c1,inactive,–
O=C(NCCSc1ccccc1)c1ccco1,inactive,–
Cc1ccccc1OCCSc1nc2ccc(NC(=O)c3ccco3)cc2s1,inactive,–
CNC(=S)Nc1ccc([N+](=O)[O-])cc1,56.2 µM (active),–
CCOC(=O)c1ccc(NC(=O)Cc2cccs2)cc1,inactive,–
O=S(=O)(c1ccc2nc(N3CCN(c4cccc(Cl)c4)CC3)ccc2c1)N1CCCCC1,inactive,–
Cc1c(NC(=O)C(C)(C)C)cccc1-c1nc2ccccc2s1,inactive,–
Cc1ccc(NC(=O)c2ccccn2)cc1S(=O)(=O)N1CCOCC1,inactive,–
CC(=O)c1c(C)[nH]c(C(=O)COC(=O)CCOc2ccc(C)cc2)c1C,inactive,–
COc1ccc2c(c1)C(C)=CC(C)(C)N2C(=O)CNCc1ccc2c(c1)OCO2,28.2 µM (active),–
O=S(=O)(NC(=S)Nc1ccccc1)c1ccc(F)cc1,1.58 µM (active),–
Clc1ccc(C(Cn2ccnc2)OCc2ccsc2Cl)c(Cl)c1 (configuration not stated),–,-28.9% [at 12.7 µM]
CCOC(=O)c1c(C)n(S(=O)(=O)c2ccc(C)cc2C)c2ccc(NS(=O)(=O)c3ccc(C)cc3C)cc12,inactive,–
C=CCn1c(SCC(=O)NC)nnc1C12CC3CC(CC(C3)C1)C2,inactive,–
COc1ccc(OC)c(CNC(=O)Cn2nc(C)c3c(C)n(-c4ccc(C)cc4)nc3c2=O)c1,inactive,–
COc1ccc(Cl)cc1N(C)C(=O)c1cc2c(=O)oc3ccc(C)cc3c2s1,inactive,–
CC(=O)Nc1ccc(NC(=O)CSc2nnnn2C2CCCCC2)cc1,–,-23.7% [at 102 µM]
Fc1cc(F)c2nc(Nc3nc4c(F)cccc4s3)sc2c1,inactive,–
O=C(CN1CCCCCC1)Nc1ccc(Br)cc1Br,inactive,–
S=c1[nH]c2ccccc2c2ccccc12,8.91 µM (active),–
O=C(CCNS(=O)(=O)c1ccc(Br)cc1)NCC1CCCO1 (configuration not stated),inactive,–

Compound,Potency,"activity, negative = inhibition"
CCOc1ccc(CNC(=O)c2cc(=O)[nH]c3ccc(S(=O)(=O)N4CCCCC4)cc23)cc1,inactive,–
CCCN1C(=O)C(O)(CC(=O)c2ccc(CC)cc2)c2cc(Br)ccc21 (configuration not stated),inactive,–
COc1ccc(OC)c(CNC(=O)c2c3c(nc4ccccc24)C(=O)N(C2CCCCC2)C3)c1,inactive,–
N#C/C(=C/c1ccc(N2CCCCC2)o1)C(=O)NCCc1c[nH]c2ccccc12,31.6 µM (active),–
CC(C)CC(=O)NC(=S)NNC(=O)c1cccc([N+](=O)[O-])c1,22.4 µM (active),–
CCc1ccccc1OCC(=O)Nc1ccc(C)c(S(=O)(=O)N2CCCCCC2)c1,–,18.3% [at 12.7 µM]
COc1ccccc1C1CCN(c2ccc([N+](=O)[O-])cn2)CC1,inactive,–
CC1CN(C(=S)SCC(=O)c2ccccc2)CC(C)O1 (configuration not stated),1.78 µM (active),–
O=C(NCc1cccnc1)C(=O)NCC(c1cccnc1)N1CCN(c2ccccc2)CC1 (configuration not stated),inactive,–
COc1ccc(-c2cn(-c3ccc(OC)cc3)c(=S)[nH]2)cc1,1.41 µM (active),–
O=[N+]([O-])c1ccccc1/C=C/CN1CCC(O)CC1,39.8 µM (active),–
CN(C(=O)CN(CCO)CC(=O)N(C)C(C)(C)Cc1ccccc1)C(C)(C)Cc1ccccc1,inactive,–
Cc1cccc(C)c1NC(=O)COC(=O)c1ccccc1O,–,16.4% [at 102 µM]
Cc1ccc(OCCSc2nc3ccc(NC(=O)COc4ccc(C)cc4)cc3s2)cc1,inactive,–
CC1(C(=O)NNC(=S)NCC2CCCO2)CC1(Cl)Cl (configuration not stated),inactive,–
COc1ccc(C2Sc3ccccc3NC3=C2C(=O)c2ccccc23)c(OC)c1OC (configuration not stated),11.2 µM (active),–
CCCCOC(=O)Cn1c(=O)n(CC(=O)OCCCC)c2cc(C)ccc21,inactive,–
CCc1ccc(Nc2nnc(SCC(=O)c3ccc4c(c3)NC(=O)CO4)s2)cc1,15.8 µM (active),–
C=CCOc1ccc(/C=C/C(=O)OC(C)C(=O)Nc2ccc(NC(C)=O)cc2)cc1 (configuration not stated),–,-0.879% [at 102 µM]
CC1CCC(NC(=O)CNC(=O)c2ccc3ccccc3c2)CC1 (configuration not stated),–,5.09% [at 0.501 µM]
